According to PubChem BioAssay (NCI):
This is part of a sample that, as a whole, favours compounds with a hit. Of some 79,000 tested, about 15% had one in any assay. A number with no mark means an inactive call. Activity calls are given as the source filed them. Rule as the data show it: active = growth inhibition above about 70%; inactive = the rest.

What was measured:
[1] = NCI Yeast Anticancer Drug Screen. Data for the rad50 strain (AID 155);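 also: 0% = growth of vehicle-only cultures of the same strain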; details: S. cerevisiae rad50 strain growth inhibition; at 50.0 µM; stronger effect = higher value
Procedure, shortened: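 A DNA repair-deficient yeast mutant serves as the test organism; compound-induced growth inhibition is calculated against vehicle-treated cells.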

[2] = NCI Yeast Anticancer Drug Screen. Data for the mec2-1 strain (AID 157); details: S. cerevisiae mec2-1 strain, at 50.0 µM, stronger effect = higher value
Procedure, shortened: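 Cells of the genetically defined mec2-1 yeast strain are incubated with test compound. Inhibition of growth is calculated against vehicle-treated controls.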

[3] = NCI Yeast Anticancer Drug Screen. Data for the sgs1 mgt1 strain (AID 161);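 also: 0% = growth of cultures given vehicle only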; details: S. cerevisiae sgs1 mgt1 strain, at 50.0 µM, stronger effect = higher value
Procedure, shortened: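 Test agents were incubated with a DNA-repair-mutant yeast strain. Growth was then read and compared against vehicle-treated controls.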

[4] = NCI Yeast Anticancer Drug Screen. Data for the cln2 rad14 strain (AID 165);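 also: 0% = growth equal to vehicle treated cultures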; details: S. cerevisiae cln2 rad14 strain, at 50.0 µM, stronger effect = higher value
Procedure, shortened: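 The screen exposed genetically defined yeast (cln2 rad14) to test compounds and scored growth inhibition relative to vehicle-treated controls.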

[5] = NCI Yeast Anticancer Drug Screen. Data for the bub3 strain (AID 167); details: S. cerevisiae bub3 mutant strain, at 50.0 µM, stronger effect = higher value
Procedure, shortened: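 Inhibition values come from growth of compound-treated mutant yeast normalised to vehicle-treated controls.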

[6] = NCI Yeast Anticancer Drug Screen. Data for the mlh1 rad18 strain (AID 175); details: S. cerevisiae mlh1 rad18 strain growth inhibition; at 50.0 µM; stronger effect = higher value
Procedure, shortened: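 Compound-treated yeast growth, normalised to vehicle controls. Strain bears defined DNA repair mutations.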

Row | Structure (SMILES) | growth inhibition [1] | growth inhibition [2] | growth inhibition [3] | growth inhibition [4] | growth inhibition [5] | growth inhibition [6]
1 | CCOC(=O)C(Cc1ccccc1C)(NC(C)=O)C(=O)OCC | 6.65% | -0.25% | 7.35% | 4.1% | 1.4% | -11.2%
2 | Cc1cc(O)c([N+](=O)[O-])cc1C | -8.05% | -1.85% | -15.2% | -1.75% | 3.75% | -3.55%
3 | O=C(COc1ccccc1)Nc1ccc(C(=O)O)cc1 | -2.95% | -3.6% | -3.35% | 1.85% | 22.1% | 25.3%
4 | N=S(c1ccccc1)c1ccccc1[N+](=O)[O-] (stereo unspecified) | 16.2% | -6.65% | 18.6% | 11.8% | 4.35% | -3.45%
5 | NNC(=O)c1ccc2ccccc2c1O | 17.4% | 14.8% | 17.1% | 0.05% | 22.1% | 49%
6 | COc1ccc(C(=O)CC2=Nc3nnc(CCCCCCCc4nnc5n4C(=O)C(CC(=O)c4ccc(OC)cc4)=N5)n3C2=O)cc1 | -5.95% | -1.9% | -16.4% | 18.9% | 0.1% | -24.1%
7 | Cc1cccc(C(=O)O)c1N | 9.7% | -5.25% | -10.6% | 9.95% | -33.6% | 13.4%
8 | O=C(O)c1cccc(F)c1C(=O)O | -4.5% | -3.65% | -1.5% | -20.4% | -2.95% | 7.3%
9 | O=C(NC(CSC(=O)c1ccccc1)C(=O)O)c1ccccc1 (stereo unspecified) | 3.2% | -8.5% | -2.6% | -22.1% | 6.8% | 7.45%
10 | CCCCCN(C=O)c1ccccc1 | -4.25% | -13.7% | -19.9% | -13.6% | -7.4% | -2.5%
11 | COc1ccccc1NC(=O)NCCN1CCCC1 | -2.15% | 8.1% | 31.1% | -8.9% | 9.45% | 5.3%
12 | CC1(C)OCC(C2OC3OC(C)(C)OC3C2OP(=O)(N2CC2)N2CC2)O1 (stereo unspecified) | -16.1% | -31.4% | -38.9% | -49.2% | -70.8% | -73.4%
13 | O=S1c2ccccc2N=C(c2cccc3ccccc23)CC1c1cccc2ccccc12 (stereo unspecified) | 56.4% | 38.8% | 52.5% | 23.8% | 58.1% | 41%
14 | CCCCCC1CC[N-]CC1.CCCCCC1CC[N-]CC1.N#C[S-].N#C[S-].[Cu] | 33.4% | 12.7% | 5% | -33.1% | -16.7% | 24.1%
15 | Cc1ccc(N=Cc2ccccc2O)cc1.[Co] | -18.9% | 14.9% | -2.75% | 14.2% | 1.45% | -11.1%
16 | CC1(C)C2CCC3CC(CCC#N)CCC3C21C#N (stereo unspecified) | -32.2% | -11.2% | -8.8% | -34.5% | -37.8% | -23.1%
17 | COc1ccccc1NC(=O)/C(=C\n1c(=S)[nH]c2ccc([N+](=O)[O-])cc21)C(C)=O | -9.7% | -10.4% | 2.55% | -6.25% | 4.95% | -4.15%
18 | CCOC(=O)C1C(C)NC(C)C(C(=O)OCC)C1C (stereo unspecified) | 15.9% | 1.05% | 3.4% | -44.5% | 5.3% | 26.1%
19 | COc1ccc(CCN(C)C2c3ccccc3C=Cc3ccccc32)cc1OC | 30.5% | 2.4% | 3.35% | -16.2% | -1.85% | 8.65%
20 | CCCCC/C(=N\Nc1ccc([N+](=O)[O-])cc1[N+](=O)[O-])c1ccc(-c2ccccc2)cc1 | 13.9% | 6.05% | -6.9% | 19.1% | -5.95% | 0.6%
21 | COC1OC2COC(c3ccccc3)OC2C(NC(C)=O)C1OC(C)=O (stereo unspecified) | 4.6% | 17.7% | 8.9% | 9.9% | -12.5% | -13.1%

Row | Structure (SMILES) | growth inhibition [1] | growth inhibition [2] | growth inhibition [3] | growth inhibition [4] | growth inhibition [5] | growth inhibition [6]
22 | CC1(C)CC[C@]2(C(=O)O)CC[C@]3(C)C(=CC[C@@H]4[C@@]5(C)CC[C@@H]6OC(C)(C)OC[C@@]6(C)[C@@H]5CC[C@]43C)[C@H]2C1 | 3.7% | 10.8% | -19.9% | -5.1% | -8.65% | -62.6%
23 | O=c1oc2ccccc2c(O)c1Cc1cccc(Cc2c(O)c3ccccc3oc2=O)c1 | 11.9% | 5.05% | 4.9% | 9.3% | -11.3% | 5%
24 | CCN(CC)/[N+]([O-])=N/OCC(C)O (stereo unspecified) | 18.4% | -3.45% | -3.85% | 8.35% | 0.55% | -12.5%
25 | Cc1cc(S(=O)(=O)Nc2n[nH]c(N)n2)c(Cl)cc1Cl | -52% | 1.55% | -56% | -51% | 9.4% | -48.5%
26 | CC(=O)NC1CON(C(C)=O)C1=O (stereo unspecified) | 2.75% | 0.65% | -9.85% | -54.4% | 2.7% | -6.75%
27 | COC(=O)c1cc(/C=C/C(=O)Cc2ccccc2)cn1S(=O)(=O)c1ccccc1 | -6.3% | -9.6% | -13.5% | -23.9% | 1.5% | 1.9%
28 | CN1C(=O)NC(C)(CCOCc2ccccc2)C1=O (stereo unspecified) | 8.85% | 0.45% | 0.25% | -1.25% | 6.65% | 8.65%
29 | COc1ccc2nc(NC(=O)C(=O)NNC(=O)c3ccncc3)sc2c1 | -24.5% | -24% | -10.1% | 21.1% | -22.9% | -14.7%
30 | Oc1c(Br)cc(Br)cc1/C=C/NC(=S)NC1CC2CC1C1C=CCC21 (stereo unspecified) | 28.2% | 32.1% | 10.6% | -6.15% | 5.15% | 55.9%
31 | CCOC(=O)N1CCN(c2ccc3ccc(N)nc3n2)CC1 | 22.1% | -12.7% | 28.8% | -4.65% | 18.9% | 16.9%
32 | CC(=O)Oc1ccc(=O)[nH]c1 | 1.3% | -11.9% | 2.2% | -18.4% | 2.75% | -48%
33 | C=CC1=C(C)C2=NC1=CC1=NC(=CC3=C(C)C4=C(O)C(C(=O)OC)C(=C5NC(=C2)C(C)C5CCC(=O)OC)C4=N3)C(CC)=C1C (stereo unspecified) | 10.1% | 11.3% | -48.8% | 7.95% | 4.95% | -12.5%
34 | COC(=O)c1cc(C)ccc1/C=C1\Cc2c(C)cc(C)cc2C1=O | -12.2% | -25.8% | -6.85% | -30.6% | -46.1% | -39.6%
35 | CN(C)CCC(N)(P(=O)([O-])[O-])P(=O)([O-])[O-].N.N.[Pt+2] | -24.5% | 2.2% | 3.15% | 12.9% | 12.3% | 3.95%
36 | CCOC(=O)C(=CN(C)c1ccc(C)cc1)C(=O)OCC | 20.4% | 2.65% | 8.2% | 9.7% | 25.6% | 8.9%
37 | FS(F)(F)(F)(F)c1cccc(NC(=S)SCc2ccc(Cl)cc2)c1 | 43.6% | 24.8% | 39.8% | 32.4% | 6.8% | 30.1%
38 | CCOC(C)=C(C#N)C#N | 8.9% | -9.4% | 8.95% | -7.85% | -10.2% | 4.9%
39 | COC1(CCO)CC=CCC1(CCO)OC (stereo unspecified) | -2.45% | -20.4% | -19.3% | 13.3% | -19.4% | -7.9%
40 | O=[N+]([O-])c1ccc(/C(=C/c2ccc(Cl)cc2Cl)S(=O)(=O)C(Cl)Cl)o1 | 98.3% (active) | 98.8% (active) | 99.1% (active) | 99.1% (active) | 98.2% (active) | 98% (active)
41 | O=C(NCc1ccc([N+](=O)[O-])cc1)c1ccccc1 | 4.15% | 4.45% | -6.4% | 10.1% | 0.85% | 6.7%
